Screening data deposited in PubChem by National Center for Advancing Translational Sciences (NCATS).
PI5P4Ka inh – PI5P4K alpha (human) kinase inhibition | P48426 | PI5P4Kalpha enzyme, ADP-Glo luminescence, 60 min; active compounds read low | max response, % | 330,000 compounds, 1.2% hits | AID 652105; active means max response of -50% or lower; inconclusive means between -30% and -50%; inactive means -30% or higher; further: value at the top dose of about 77 µM
Target sequence (P48426 whole entry, looked up): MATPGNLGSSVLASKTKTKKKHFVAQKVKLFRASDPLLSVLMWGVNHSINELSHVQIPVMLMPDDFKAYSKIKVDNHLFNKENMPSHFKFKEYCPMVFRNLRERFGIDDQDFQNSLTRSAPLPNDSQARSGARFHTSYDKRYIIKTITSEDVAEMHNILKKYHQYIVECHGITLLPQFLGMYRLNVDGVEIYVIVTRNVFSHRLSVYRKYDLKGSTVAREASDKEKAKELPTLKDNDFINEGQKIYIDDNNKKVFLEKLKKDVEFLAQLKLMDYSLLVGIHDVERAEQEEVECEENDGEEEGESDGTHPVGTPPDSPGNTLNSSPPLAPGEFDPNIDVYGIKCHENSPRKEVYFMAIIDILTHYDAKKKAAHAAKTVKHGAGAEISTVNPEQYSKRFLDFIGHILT
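qHTS, 1536-well: enzyme/substrate mix, compound by pin tool, 5 microM ATP final; RT 60 min; ADP-Glo reagents 1 (45 min) then 2 (30 min); luminescence.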
USP2a inh – blocks human ubiquitin-specific protease USP2a; O75604; USP2 core, Ub-CHOP2 coupled fluorogenic reporter, 485/531; Potency, µM (highest dose often 38.3 µM), inactives show at the highest dose activity change, negative = inhibition, usual class: inhibitors; 330,000 compounds, 0.01% hits;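 further: potency means the concentration at half of the fitted maximal effect; plate controls were DMSO wells for no effect and full inhibition by NEM control for full effect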
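Cell-free coupled assay: 10nM USP2 core preincubated 30min RT with compound in Tris-HCl pH 8.0/CaCl2/CHAPS buffer, then 25nM Ub-CHOP2 and 25nM reporter substrate; fluorescence (Ex 485/Em 531) read after 60min RT, normalized to NEM inhibition, concentration-response curves fitted.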
WRN inhibitor – blocks human WRN helicase; Q14191; WRN helicase unwinding, fluorescent forked duplex, kinetic; Potency, µM (series often up to 114 µM), inactives show top-dose activity change, negative = inhibition, actives largely listed as inhibitors; 360,000 compounds, 0.46% hits; further: potency means the concentration at half of the fitted maximal effect; nearly all actives have a fitted effect of over 55% in size
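Primary qHTS, 1536-well format. 20 nM WRN + compound, 15 min RT; start with 100 nM forked fluorophore/quencher duplex, 2 mM ATP (final); kinetic read ex 525/em 598 nm.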
PLK1 PBD block – blocks phosphopeptide binding to human PLK1 polo-box domain. P53350. Plk1 PBD binding of FITC phosphopeptide, fluorescence polarization. Potency, µM, for inactives: max response, negative = inhibition, hits mostly inhibitors. 360,000 compounds, 2.8% hits; further: potency means the concentration at half of the fitted maximal effect; series mostly up to about 57 µM; nearly all actives have a fitted effect of over 65% in size
USP1 inh – blocks the human USP1/UAF1 deubiquitinase complex; O94782; recombinant USP1/UAF1, Ub-Rhodamine cleavage fluorescence; Potency, µM (series often up to 57.1 µM), for inactives: at the top dose activity change, negative = inhibition, usual class: inhibitors; 390,000 compounds, 0.23% hits; further: potency means the concentration at half of the fitted maximal effect; nearly all actives have a fitted effect of over 60% in size
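In this screen, compounds sit with the deubiquitinase complex (1nM) for 15 min at room temperature before Ub-Rho is added at 150nM final. Fluorescence rise is then followed for 6 reads every 60 seconds.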
* = called active by the depositor; ? = inconclusive; / = no result shown; [ ] = another dose, or the depositor's remark. Sampled rows, rich in hits. Any-hit rate of the full collection: about 3.3%. Unless noted, the call rests on the fitted dose curve; in most records, active means well fitted curve in the direction sought with a large enough effect; inconclusive means small, poorly fitted or top-dose-only effect, or another doubt; inactive means no such curve, though single readings can be large; an effect the other way counts as inactive or inconclusive. Unless noted, on the % scale 0 is the no-effect control and ±100 the full control effect.

SMILES	PI5P4Ka inh	USP2a inh	WRN inhibitor	PLK1 PBD block	USP1 inh
O=S(=O)(N/N=C/c1cccnc1)c1ccc(Cl)c(Cl)c1	-4	3%	-21%	13µM*	-13%
S=c1[nH]nc(-c2cc(-c3ccccc3)n[nH]2)n1/N=C/C=C/c1ccccc1	-25	2%	3%	-4%	-22%
CC(C)CCNC(=O)c1ccc2nc(CCc3ccccc3)oc2c1	/	/	/	/	-17%
O=C(COc1ccccc1F)Nc1ccccc1OCc1cc(=O)n2ccccc2n1	/	/	/	/	-25%
N#Cc1c(NC(=O)c2cnccn2)sc2c1CCCC2	?	3%	-28%	27µM*	-7%
O=C(CSc1n[nH]c(-c2ccco2)n1)Nc1ccc(Br)cc1	-13	-1%	-11%	27µM*	-2%
Cc1c(Cl)cccc1N=Cc1ccc([N+](=O)[O-])s1	/	7%	-17%	-5%	32µM*
CC1(C)CC(=O)C2=C(C1)OC1=C(C(=O)CC(C)(C)C1)C2c1ccc(O)c([N+](=O)[O-])c1	7	-7%	-5%	-3%	-21%
Cc1ccc(O)c(C(=O)c2cc(C#N)c(=O)n(-c3nccs3)c2)c1	?	?	-35%	-15%	18µM*
Cc1ccc(NS(=O)(=O)c2cc(NC(=O)c3ccc4c(c3)NC(=O)CS4)ccc2C)c(C)c1	-18	2%	?	9.5µM*	-13%
CN(C)S(=O)(=O)c1ccc(SCC(=O)Nc2cccc(S(=O)(=O)N3CCCC3)c2)nc1	-12	/	-9%	-16%	-14%
O=C(CN1CCN(c2ccccc2)CC1)NC(=O)NCc1ccco1	-8	-4%	8%	-11%	-7%
COc1ccc(OC)c2sc(N3CCN(C(=O)C(C)(C)C)CC3)nc12	/	/	/	/	-3%
C=CCS/C(=N\n1cnc2ccccc2c1=O)N1CCCCC1	4	1%	2%	27µM*	-18%
Cc1cc(C)n2c(=S)[nH]nc2n1	-76*	-1%	56µM*	3.4µM*	-6%
O=C(/C=C/c1ccccc1)NC(=S)Nc1ccc(N2CCOCC2)c(Cl)c1	-4	2%	-3%	-2%	-10%
CCOC(=O)Cc1ccc(NC(=O)c2ccc(C(C)(C)C)cc2)cc1	-26	-2%	-6%	5.3µM*	-32%
CCC/C(=N/NC(=O)c1nnn(-c2nonc2N)c1CN1CCCCC1)c1ccccc1	-3	/	0%	27µM*	-11%
COc1ccc(CCN2CC(C(=O)NCCc3cnn(C)c3)CCC2=O)cc1 (stereo unspecified)	-25	1%	-3%	12µM*	-2%
O=C(O)/C(=C\c1ccc(F)cc1)c1ccc(-c2ccccc2)cc1	2	-9%	-32%	24µM*	-24%
CC(C)(C)c1ccc(OCCOCCn2c(-c3ccc(Cl)cc3)nc3ccccc3c2=O)cc1	/	/	/	/	-7%
O=C(CCNC(=O)Cn1cnc2ccccc2c1=O)NCCC1=CCCCC1	-3	0%	-9%	27µM*	8%
Cc1ccc(C)c(N2C(=O)N(C)c3ccccc3S2(=O)=O)c1	/	/	/	/	-19%
O=C(COC(=O)/C=C/c1ccc(Br)o1)Nc1ccc2[nH]c(=O)[nH]c2c1	/	-2%	/	/	/
Cc1ccc(NC2=C/C(=N/S(=O)(=O)c3cccs3)c3ccccc3C2=O)cc1C	-3	3%	-5%	-4%	-7%
SMILES	PI5P4Ka inh	USP2a inh	WRN inhibitor	PLK1 PBD block	USP1 inh
CC1CCC(C(C)C)C(=O)/C1=C/c1ccc(N)cc1 (stereo unspecified)	-12	1%	-1%	24µM*	-24%
Cc1sc(NC(=O)CCCC(=O)O)c(C(N)=O)c1-c1ccccc1	-15	-1%	-7%	30µM*	-24%
O=C(CSc1nnc(C2CC2)n1C1CC1)c1ccc(F)c(F)c1	-9	0%	2%	-15%	-6%
Oc1ccc2ccccc2c1C=Nc1ccc(Cl)cn1	-11	0%	?	17µM*	-14%
COc1ccccc1NC(=S)NCCc1c[nH]c2ccccc12	-25	-1%	-6%	3.4µM*	-15%
CC1=C(c2ccc(Cl)cc2)S(=O)(=O)NC1=NCCCN1CCN(c2cc(C)ccc2C)CC1	/	/	/	/	-3%
CCc1ccc(Cn2c(CNS(=O)(=O)c3ccc4c(c3)CCCC4)nc3cccnc32)cc1	/	/	/	/	-9%
Cc1ccccc1OCc1nnc(SCC(=O)O)n1-c1ccccc1	?	2%	-4%	0%	-1%
CC(=O)c1ccc(OCC(O)CN2CCN(Cc3ccc4c(c3)OCO4)CC2)cc1 (stereo unspecified)	1	2%	0%	27µM*	2%
Cc1ccc(C2CC(=O)C=C(NCC(C)C)C2)cc1 (stereo unspecified)	-2	4%	-12%	27µM*	-13%
CC(=O)Nc1ccc(/C(C)=N/Nc2nc(Nc3cccc4ccccc34)nc(N3CCOCC3)n2)cc1	-8	2%	-16%[57.1 µM]	-5%	-18%
CCOC(=O)C(NC(C)=O)(Nc1ccc(S(=O)(=O)Nc2cc(C)on2)cc1)C(F)(F)F (stereo unspecified)	5	0%	-21%	-9%	-11%
CNC(=O)CSc1nc2cc(S(=O)(=O)Nc3ccc(OC)cc3)ccc2o1	6	/	?	-9%	-24%
COC(=O)c1ccccc1NC(=O)c1cc2nc(-c3ccc(OC)cc3)cc(C(F)(F)F)n2n1	/	/	/	/	-9%
Cc1ccccc1SCC(=O)Nc1ccc(N2CCOCC2)cc1	-22	1%	-14%	19µM*	-20%
O=C(NCC(c1ccc2c(c1)OCO2)N1CCN(c2ccccc2F)CC1)c1ccccc1F (stereo unspecified)	/	/	/	/	-18%
COc1ccccc1NC(=O)C1=C(C)Nc2nc(SCc3cc(C)ccc3C)nn2C1c1ccccc1 (stereo unspecified)	/	/	/	/	-4%
CC1CCN(C(=O)CSc2nncn2-c2ccccn2)CC1	-6	3%	1%	27µM*	-15%
COc1ccc(NC(=O)c2cc(-c3ccccc3Cl)no2)cc1	-26	0%	0%	-7%	-5%
COc1cc(/C=C2\C(=O)NN(c3ccccc3)C2=O)ccc1OCC(N)=O	/	0%	/	/	/
O=C(O)CCCN1C(=O)C(=O)/C(=C(/O)c2ccc(Cl)cc2)C1c1ccccc1 (stereo unspecified)	-12	1%	2%	-30%	-19%
CN(C)C(=O)c1ccc2c(c1)N(CC(=O)NCc1ccc(F)cc1)C(=O)C1CCCCN21 (stereo unspecified)	/	/	/	/	-9%
CCOc1ccccc1NC(=O)c1ccc2c(c1)CCN2S(C)(=O)=O	/	/	/	/	-21%
CC1CCCC(NC(=O)CCC(=O)c2ccc(F)cc2)C1C (stereo unspecified)	-9	1%	7%	24µM*	-23%
CC(NC(=O)/C(C#N)=C/c1ccc(Cl)c([N+](=O)[O-])c1)c1ccccc1 (stereo unspecified)	-17	-2%	-7%	12µM*	-25%
CCOc1ccc(NC(=O)Cn2cc(C(=O)c3ccc(OCC)cc3)c(=O)c3cc4c(cc32)OCCO4)cc1	/	/	/	/	-8%
COC(=O)c1ccc(Sc2ccc(C)cc2)c(N)c1	/	-7%	-10%	27µM*	-20%
Cn1ncc(Cl)c1C(=O)Nc1nc2ccc(Cl)cc2s1	-13	0%	-12%	17µM*	-16%
O=C(Cn1cc(C(F)(F)F)ccc1=O)N/N=C/c1ccc(F)cc1	5	-2%	-7%	-1%	-2%
